# In the library only some 2.8% were active in any assay of this set; here they are far more common.
# p47phox inh: p47phox (human) inhibition; P14598; p47phox/p22phox peptide binding, fluorescence polarization, 2 h; inhibition, % at 24.7 µM; hit rate 0.53% among 220,000; AID 1274;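 active = inhibition above about 30%, limit read from the data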;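 note: 0% = p47phox with labelled peptide and 100% = labelled peptide alone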
# HSV replic up: HSV replication enhancement; AID 1956; maximum fold increase; HSV replication augmentation in cells, fold increase; hit rate 0.005% among 220,000; in the data active = maximum fold increase above about 1.5; inconclusive = no clear call, values can overlap the other calls; tested in PC3 cells
# EP2 mod: modulators of human EP2 prostaglandin E2 receptor; hit rate 0.83% among 260,000; P43116; EP2-expressing cells, cAMP HTRF FRET, PGE2 co-stimulation; induction, % at 25 µM;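 active = compounds whose cAMP rise, as percent of the full-agonist control response, exceeds 60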;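 note: rat C6 glioma line stably carrying human EP2 under a CMV promoter; the protocol text gives 20 µM as final concentration; 100% = response of wells given 1 µM PGE2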
# Target sequence (P43116 whole entry, looked up): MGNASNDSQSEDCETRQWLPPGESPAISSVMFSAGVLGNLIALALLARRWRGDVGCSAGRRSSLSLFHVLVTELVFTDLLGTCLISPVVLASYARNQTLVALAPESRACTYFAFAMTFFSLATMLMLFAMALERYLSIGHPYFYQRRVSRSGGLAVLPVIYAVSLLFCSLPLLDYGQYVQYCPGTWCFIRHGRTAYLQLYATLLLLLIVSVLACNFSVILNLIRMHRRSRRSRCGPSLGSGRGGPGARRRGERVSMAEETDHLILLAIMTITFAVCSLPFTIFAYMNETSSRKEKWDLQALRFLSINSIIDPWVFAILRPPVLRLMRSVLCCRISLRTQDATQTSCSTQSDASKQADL
# Furin inh: blocks human furin protease activity. inhibition, % at 20 µM or 30 µM. purified furin, fluorogenic substrate cleavage. hit rate 0.061% among 220,000. P09958; in the data active = inhibition above about 25%
# Wee1 degr inh: inhibitors of human Wee1 degradation; P30291; HeLa Luc-Wee1K328M stability, luciferase luminescence; 100% = proteasome inhibitor MG132 effect; reporter increase, % at 5 µM; hit rate 1.2% among 220,000;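 active = activation above the mean of all tested compounds plus 3 SD, set per screening run, cut at about 8.8% in these data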;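 note: cells exposed to compound for 20 h before luminescence read; 0% = DMSO alone and 100% = MG132 at 30 µM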
# PGE2 EP2 inh: blocks the human prostaglandin E2 receptor EP2; P43116; C6 glioma cells expressing human EP2, cAMP TR-FRET; cells stimulated with saturating PGE2; inhibition, % at 25 µM; hit rate 0.52% among 260,000;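 active = percent inhibition above 40 after rounding to a whole number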;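 note: rat C6 glioma host cells with rolipram phosphodiesterase inhibitor present; the protocol text gives 20 µM as final concentration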
# Numbers without * were called inactive; i = inactive; u = inconclusive; x = no result given.
SMILES,p47phox inh,HSV replic up,EP2 mod,Furin inh,Wee1 degr inh,PGE2 EP2 inh
CN1C(=O)/C(=C/C=C/c2ccco2)C(=O)NC1=S,-214.1,i,-17.2,-14.3,2.6,7.0
O=C(CN1C2CCC1CC(O)(c1ccccn1)C2)N1CCCCCC1 (stereo not drawn),x,x,-27.9,x,x,9.5
C[C@H]1CC[C@@H]2[C@@H](C)[C@H]3[C@H](C[C@H]4[C@@H]5CC=C6C[C@@H](O[C@@H]7O[C@H](CO)[C@H](O)[C@H](O[C@@H]8O[C@H](CO)[C@@H](O)[C@H](O)[C@H]8O)[C@H]7O[C@@H]7O[C@@H](C)[C@H](O)[C@@H](O)[C@H]7O)CC[C@]6(C)[C@H]5CC[C@]34C)N2C1,-74.5,i,-71.8,-2.5,8.5,87.5*
O=[As](O)(O)c1ccc(Cc2ccc([As](=O)(O)O)cc2)cc1,x,x,-36.9,x,x,92.7*
CN1/C(=C\C=C\C2=[N+](C)c3ccc4ccccc4c3C2(C)C)C(C)(C)c2ccccc21,-249.1,i,-45.7,-10.6,-4.2,114.4*
COc1cccc(C2C(C#N)=C(N)Oc3n[nH]c(-c4ccc5ccccc5c4)c32)c1OC (stereo not drawn),x,x,46.4,x,x,12.1
O=c1[nH]c(O)c(/C=C2/C=CC(c3cc(Cl)ccc3Cl)=N2)c(=O)[nH]1,50.0*,x,-133.6,0.2,-3.5,27.9
CCn1nc(-c2ccccc2)nc2c(=O)n(C)c(=O)nc1-2,10.0,i,-88.4,-14.8,-0.4,42.6*
O=C(C[C@H](c1ccccc1)c1c(O)c2ccccc2oc1=O)c1ccccc1,x,x,11.9,x,x,45.7*
O=C1NC(=O)N(c2ccccc2)C(=O)/C1=C/C=C/c1ccco1,-47.1,i,-101.6,13.9,0.5,46.5*
CCCc1ncc(CN2C3CCC2CC(O)(c2ccccc2OC)C3)cn1 (stereo not drawn),x,x,-27.0,x,x,5.7
CCN(CCN(C)C)C(=O)Cc1nn(C)c(=O)c2ccccc12,x,x,-30.2,x,x,3.0
c1cncc(C2Nc3cccc4cccc(c34)N2)c1,2.2,i,-7.0,-17.7,11.5*,8.3
N[C@H](Cc1ccc2oc3cc(=O)c4ccccc4c-3nc2c1)C(=O)O,x,x,-18.4,x,x,68.5*
CN1C2c3ccccc3C3C4c5ccccc5C(C31)C(C2[N+](=O)[O-])N4C (stereo not drawn),91.8*,i,11.0,-16.1,0.7,12.3
COc1cc2c(cc1OC)[C@@]13CCN4CC5=CCO[C@H]6CC(=O)N2[C@H]1[C@H]6[C@H]5C[C@H]43,1.0,i,0.6,-10.8,3.6,15.0
O=[N+]([O-])c1[nH]cnc1Cl,x,x,6.5,x,x,16.1
Cc1ccccc1C1=NCC(=O)Nc2sc3c(c21)CCCC3,x,x,48.7,x,x,8.7
O=C(CN1C(=O)CN=C(c2ccsc2)c2c1sc1c2CCCC1)N1CCCCC1,x,x,14.7,x,x,12.8
CN1/C(=C\C=C2C(=O)NC(=O)NC2=O)C(C)(C)c2ccccc21,-8.0,u,0.4,27.9*,1.4,7.9
C1=C(CCNCc2ccccc2)CCCC1,-3.5,i,30.5,-9.4,9.3*,4.7
CN(C)c1ccc(/C=C/[N+](=O)[O-])cc1,43.0*,i,-16.6,-6.4,-2.3,21.3
C[C@H]1C/C=C/[C@H]2[C@H](O)[C@H](C)[C@@](C)(O)[C@H]3[C@H](Cc4ccccc4)NC(=O)[C@]32[C@H](O)/C=C/[C@](C)(O)C1,x,i,x,x,x,17.2
O=c1[nH]c(=O)n(Cc2ccc(F)cc2)c(O)c1C=NCC1CCCO1 (stereo not drawn),3.9,i,8.8,-13.5,8.9*,15.2
COc1ccc(C)cc1CN1C2CCC1CC(O)(c1cccc(F)c1)C2 (stereo not drawn),x,x,-87.2,x,x,3.5
SMILES,p47phox inh,HSV replic up,EP2 mod,Furin inh,Wee1 degr inh,PGE2 EP2 inh
CC[C@H]1C2CC3[C@@H]4N(C)c5ccccc5[C@]45C[C@@H](C2C5O)N3[C@@H]1O (stereo partly drawn),x,x,-1.4,x,x,6.7
COc1cc2c(cc1OC)[C@]13CC[N@+]4(C)CC5=CCO[C@@H]6CC(=O)N2[C@@H]1[C@@H]6[C@@H]5C[C@]34O,x,x,27.4,x,x,41.5*
CCN1CCN(c2ccc(NC(=O)C(C)C)cc2)CC1,x,x,-25.5,x,x,9.3
Cc1ccc(-n2c(O)c(/C=N/Nc3ccccc3)c(=O)[nH]c2=O)cc1C,39.8*,i,-7.5,-0.4,2.5,20.8
CC(=O)c1c(C)n(Cc2ccccc2Cl)c2ccc(O)cc12,115.3*,i,-27.4,-12.8,0.1,3.2
N[C@@H](Cc1cc(Br)c(O)c(Br)c1)C(=O)O,-9.7,x,9.7,-13.0,4.9,14.5
Cc1ccc(N2C(=O)NC(=O)/C(=C\C=C\c3ccco3)C2=O)cc1,-51.6,x,-29.4,-15.3,-1.9,26.0
COc1ccccc1-n1c(SCCN2CCOCC2)nc2ccccc2c1=O,x,x,-7.9,x,x,4.9
C=CCn1c(O)c(/C=N/NC(=O)c2ccncc2)c(=O)[nH]c1=O,-5.6,i,-2.4,36.4*,-1.7,1.6
CCn1nc(CC(=O)N2CCCCC2CN2CCCC2)c2ccccc2c1=O (stereo not drawn),x,x,-2.7,x,x,6.6
c1ccc(-c2nc(N3CCOCC3)s[n+]2-c2ccccc2)cc1,41.5*,i,27.4,-12.9,-0.3,-1.5
C=CCN1C(=O)/C(=C/c2ccc3c(c2)CCCN3CCC)C(=O)NC1=S,42.9*,i,4.1,-16.8,-0.2,9.6
O=c1c2ccccc2nc(-c2ccccc2)n1-c1ccccc1,-4.3,i,20.6,-4.0,2.5,3.4
CC(=O)O[C@@H]1CC2C(C)(C)[C@H](O)C=C[C@]2(C)C2CC[C@]3(C)C(=CC(=O)O[C@H]3c3ccoc3)[C@@]21C (stereo partly drawn),x,x,11.3,x,x,14.7
C#CC1(O)CCC2C3CCC4=CC(=O)CCC4(C)C3CCC21C (stereo not drawn),x,x,-10.7,x,x,19.2
O=C(C1CC(c2ccc(Cl)c(Cl)c2)=NO1)N1CCC2(CC1)OCCO2 (stereo not drawn),-1.1,i,-30.6,-11.7,9.8*,18.6
O=C(O)/C=C/c1ccc[c]([Sb](=[O])([OH])[OH])c1,x,x,13.8,x,x,7.1
C[N+]1(C)[C@@H]2CC[C@H]1CC(OC(=O)[C@@H](CO)c1ccccc1)C2 (stereo partly drawn),x,x,20.1,x,x,49.5*
CCCCCn1c(=O)c(C(=O)NCc2ccco2)c(O)c2ccccc21,-3.0,i,58.0,-25.7,-0.6,5.2
c1ccc(-c2[nH]c[n+](CC3CO3)c2-c2ccccc2)cc1 (stereo not drawn),30.6*,i,17.0,-18.4,2.3,22.8
O=C1NC(=O)N(Cc2ccco2)C(=O)/C1=C/C=C/c1ccco1,-6.7,i,-34.3,-15.7,-0.6,21.2
CCOc1ccc(C2CC(c3c(O)n(C)c(=O)n(C)c3=O)=NN2)cc1 (stereo not drawn),61.5*,i,-16.8,-8.2,-0.2,7.1
